14-3-3 PPI: modulators of human 14-3-3 gamma - Raf peptide interaction; P61981; FP, 14-3-3gamma / TMR-pS259-Raf peptide binding; inhibition, % at 40 µM; hit rate 0.19% among 160,000; in the data active means inhibition above about 30%;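 further: 0% = protein plus tracer without compound and 100% = blank with tracer alone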
Target sequence (P61981 whole entry, looked up): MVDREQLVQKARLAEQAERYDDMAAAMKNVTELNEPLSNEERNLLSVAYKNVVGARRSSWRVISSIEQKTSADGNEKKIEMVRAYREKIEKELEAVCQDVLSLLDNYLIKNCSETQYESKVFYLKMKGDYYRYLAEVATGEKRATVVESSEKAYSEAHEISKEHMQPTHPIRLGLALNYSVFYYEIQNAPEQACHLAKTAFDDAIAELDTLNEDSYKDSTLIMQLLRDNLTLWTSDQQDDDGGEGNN
The depositor's hits bear a star; ! = not confirmed by another sample. The full list was thinned out, with hits kept by preference.

How did CCOC(=O)c1cnc2ccc(OC)cc2c1Nc1ccc(F)cc1 do in these assays?
14-3-3 PPI: -2.4

Results for CC(=O)c1c(C)[nH]c(C(=O)Nc2cc(C)ccc2C)c1C ?
14-3-3 PPI: -8.3

How did NC(=O)c1cc(N)ccc1N1CCCC1 do in these assays?
14-3-3 PPI: 30.6*

Results for Cc1ccc2nc(SCCN3CCOCC3)[nH]c2c1 ?
14-3-3 PPI: -5.2

How did CC1CCC2C(=O)N(c3ccc(N(C)Cc4ccccc4)c([N+](=O)[O-])c3)C(=O)C2C1 (stereo not drawn) do in these assays?
14-3-3 PPI: 37.8*

How did Cc1ccc(CSc2nnc3c(n2)OC(c2ccccn2)Nc2ccccc2-3)cc1 (stereo not drawn) do in these assays?
14-3-3 PPI: -5.9

What do the screens show for `Cc1ccc(CSc2nnc3c(n2)OC(c2ccc(C(=O)O)cc2)Nc2ccccc2-3)cc1` (stereo not drawn)?
14-3-3 PPI: -10.6

What do the screens show for `Cc1cc(=O)oc(C)c1C(=O)NCc1ccccn1`?
14-3-3 PPI: 44.5*!

Results for O=C(NCc1ccccn1)C1CCN(S(=O)(=O)c2cccs2)CC1 ?
14-3-3 PPI: 7.9

How did CCOc1ccc(NC2=CC(=NS(=O)(=O)c3ccc(CC)cc3)c3ccccc3C2=O)cc1 do in these assays?
14-3-3 PPI: -7.4

Results for O=C(CN(Cc1ccccc1)S(=O)(=O)c1ccc(Br)cc1)Nc1ccccc1Br ?
14-3-3 PPI: -1.8

Results for O=C(CSc1nnc2ccccn12)Nc1ccc2ccccc2c1 ?
14-3-3 PPI: 1.1

Results for Cc1cc(=O)oc2c(CN3CCC(C)CC3)c(O)c(Cl)cc12 ?
14-3-3 PPI: 60.5*

What do the screens show for `O=C(CCNC(=O)c1ccc(Br)o1)NCc1ccccc1Cl`?
14-3-3 PPI: 0.7

How did C=CCNc1ccc2c3c(cccc13)C(=O)N(C)C2=O do in these assays?
14-3-3 PPI: 4.3

Results for COc1cccc(Oc2cc([N+](=O)[O-])cc3c2C(=O)Nc2ccccc2O3)c1 ?
14-3-3 PPI: 60.8*

Results for CC(C)(C)NC(=O)C1CCCN1S(=O)(=O)c1cccs1 (stereo not drawn) ?
14-3-3 PPI: -2.3

Results for Cc1ccc(S(=O)(=O)Nc2cc(C(=O)NCCc3ccccc3)ccc2N2CCCCC2)cc1 ?
14-3-3 PPI: 0.1

How did O=C(CN1C(=O)c2ccc([N+](=O)[O-])cc2C1=O)Nc1ccc(O)cc1C(=O)O do in these assays?
14-3-3 PPI: 37.2*

How did COc1ccc(N=Cc2cc(Cl)cc([N+](=O)[O-])c2O)cc1Cl do in these assays?
14-3-3 PPI: -20.4

Results for CN(C(=O)c1ccc2c(c1)C(=O)c1ccccc1-2)c1ccc([N+](=O)[O-])cc1 ?
14-3-3 PPI: -3.5

Results for CCN(CC)Cc1c(O)c(Cl)cc2c(C)cc(=O)oc12 ?
14-3-3 PPI: 63.4*

What do the screens show for `Cc1ccccc1CS(=O)(=O)Cc1ccc(C(=O)NCc2ccco2)o1`?
14-3-3 PPI: 1.2

How did O=C(O)CCCCN1C(=O)c2ccccc2C1=O do in these assays?
14-3-3 PPI: -0.7

What do the screens show for `CCOc1ccccc1-n1c(SCC(N)=O)nnc1-c1cccnc1`?
14-3-3 PPI: 1.8

How did CCSc1nc2c([nH]c3ccccc32)c(=O)n1-c1ccc(C)cc1 do in these assays?
14-3-3 PPI: -1.9

Results for O=C1c2cccc3c(Nc4ccccc4)ccc(c23)C(=O)N1c1ccccc1 ?
14-3-3 PPI: -9.0

What do the screens show for `Cc1cc(C)nc(/N=C(\N)Nc2ccccc2C(F)(F)F)n1`?
14-3-3 PPI: -2.4

What do the screens show for `COc1ccc(-c2nnc(SCC(=O)Nc3nccs3)n2-c2ccccc2)cc1OC`?
14-3-3 PPI: -3.1

Results for O=C(Nc1ccc2c(c1)C(=O)c1ccccc1C2=O)c1ccc(Br)cc1 ?
14-3-3 PPI: -17.5

What do the screens show for `CCN1CCN(Cc2c(O)c(Cl)cc3c(C)cc(=O)oc23)CC1`?
14-3-3 PPI: 17.0

What do the screens show for `CC1CCN(S(=O)(=O)N2CCC(C(=O)NCc3ccccn3)CC2)CC1`?
14-3-3 PPI: -4.3

What do the screens show for `CC1CCc2nc(NC(=O)c3ccc(N(C)C)cc3)sc2C1` (stereo not drawn)?
14-3-3 PPI: 7.2

What do the screens show for `CCC(=O)Nc1cccc(-c2cn3cccc(C)c3n2)c1`?
14-3-3 PPI: 31.0*

What do the screens show for `COc1ccc(NC(=O)C2=C(C)NC(=S)NC2c2ccc(F)cc2)c(OC)c1` (stereo not drawn)?
14-3-3 PPI: -1.7

Results for CCc1ccc(S(=O)(=O)N=C2C=C(Nc3ccccc3)C(=O)c3ccccc32)cc1 ?
14-3-3 PPI: -93.3

What do the screens show for `CC(=O)N1c2ccc(S(=O)(=O)CCC(=O)NCc3ccc(C)cc3)cc2CC1C` (stereo not drawn)?
14-3-3 PPI: 33.1*

Results for O=C(Nc1ccccc1Cl)c1ccc(F)c(S(=O)(=O)N2CCCc3ccccc32)c1 ?
14-3-3 PPI: 31.3*

What do the screens show for `CCC1=NC(C(F)(F)F)(C(F)(F)F)c2c(n(Cc3ccco3)c(=O)[nH]c2=O)N1`?
14-3-3 PPI: -5.0

How did CC(C)C1Oc2ccc(Cl)cc2C2CC(c3cccs3)=NN21 (stereo not drawn) do in these assays?
14-3-3 PPI: -10.8

How did O=C(CCNC(=O)c1ccc(Br)o1)NCc1ccccn1 do in these assays?
14-3-3 PPI: active!

How did CC1CCC2C(=O)N(c3ccc(N(C)C4CCCCC4)c([N+](=O)[O-])c3)C(=O)C2C1 (stereo not drawn) do in these assays?
14-3-3 PPI: -1.4

How did COc1ccc(OC)c(CN2CCN(Cc3cc(OC)c(O)c(OC)c3)CC2)c1 do in these assays?
14-3-3 PPI: -8.2

How did O=C1CC(N(Cc2ccc3c(c2)OCO3)C(=O)c2ccc(Cl)cc2)C(=O)N1c1ccc(Br)cc1 (stereo not drawn) do in these assays?
14-3-3 PPI: -18.5

Results for CC(=O)C(CCC#N)(CCC#N)c1ccccc1 ?
14-3-3 PPI: -12.9

How did COc1cccc(CNC(=O)CCS(=O)(=O)c2ccc3c(c2)CC(C)N3C(C)=O)c1 (stereo not drawn) do in these assays?
14-3-3 PPI: -0.3

What do the screens show for `Cc1ccccc1Nc1nc(C2(C)CC(CCC(C)C)C(=O)O2)cs1` (stereo not drawn)?
14-3-3 PPI: -18.5

How did CCc1sc(NC(=O)c2cc3cc(Cl)ccc3oc2=O)nc1-c1cccs1 do in these assays?
14-3-3 PPI: -4.9

Results for CC12COc3ccccc3C1c1sc(=O)[nH]c1SC2 (stereo not drawn) ?
14-3-3 PPI: 107.5*

Results for Cc1nc2nc(Cc3ccccc3)[nH]n2c(=O)c1Cl ?
14-3-3 PPI: 4.9

What do the screens show for `CCn1c(CSc2nc3ccccc3n2C)nc2ccccc21`?
14-3-3 PPI: 2.2

Results for CCOC(=O)C1=C(C(C)=O)C(c2cccnc2)C(C#N)=C(N)O1 (stereo not drawn) ?
14-3-3 PPI: 32.0*

What do the screens show for `O=[N+]([O-])c1nn(-c2ccccc2)n(O)c1=Nc1ccccc1OC(F)F`?
14-3-3 PPI: -3.5

Results for Cc1nc2cc(C(=O)O)ccc2s1 ?
14-3-3 PPI: -6.7

Results for CC1=C(C(=O)OC2CCCC2)C(c2ccc(C(C)(C)C)cc2)C2=C(CCCC2=O)N1 (stereo not drawn) ?
14-3-3 PPI: -6.0

Results for COC(=O)CCCCCNc1ccc(C(=O)OC)cc1N ?
14-3-3 PPI: -11.6

Results for CCOc1ccc(N=c2scc(-c3ccc(S(=O)(=O)N4CCOCC4)cc3)n2CCO)cc1 ?
14-3-3 PPI: -0.7
